Changes are numbered by the printed parent chain.

Common to all, as to assay: PBM; 200 nM protein, PBS
What all share (conditions): dsDNA, one strand shown

Experiment [1] has as its target HOXC9 (Homo sapiens, UniProt P31274 178-260, K195R).
Experiment [2] addresses HOXC10 (Homo sapiens, UniProt Q9NYD6 254-340).
For experiment [3], the target named is T1, PAX4 (Homo sapiens, UniProt O43316 9-242, R200K).
T1 sequence: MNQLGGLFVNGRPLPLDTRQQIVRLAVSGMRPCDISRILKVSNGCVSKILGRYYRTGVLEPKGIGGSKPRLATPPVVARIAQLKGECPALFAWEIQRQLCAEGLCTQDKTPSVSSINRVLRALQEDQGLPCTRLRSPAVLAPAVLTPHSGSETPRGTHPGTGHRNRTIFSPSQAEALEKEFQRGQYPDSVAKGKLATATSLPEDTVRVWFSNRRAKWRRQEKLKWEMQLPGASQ

In experiment [4] the target is T2, PAX4 (Homo sapiens, UniProt O43316 9-242).
T2 sequence: T1 sequence with K192R

Experiment [5] deals with HOXC9 (Homo sapiens, UniProt P31274 178-260).
Sequence of HOXC9 (Homo sapiens, UniProt P31274 178-260) (P31274 178-260): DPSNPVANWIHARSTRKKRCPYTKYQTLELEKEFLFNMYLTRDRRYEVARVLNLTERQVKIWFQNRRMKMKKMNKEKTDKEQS
The target of experiment [6] is ALX3 (Homo sapiens, UniProt O95076 139-225, N203Q).
Sequence of ALX3 (Homo sapiens, UniProt O95076 139-225, N203Q) (O95076 139-225 N203Q): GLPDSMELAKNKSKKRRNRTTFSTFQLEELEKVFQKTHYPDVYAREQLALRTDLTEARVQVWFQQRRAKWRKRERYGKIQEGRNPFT
Experiment [7] has as its target T3, PAX4 (Homo sapiens, UniProt O43316 9-242, R200Q).
T3 sequence: T1 sequence with K192Q

For experiment [8], the target named is HOXC9 (Homo sapiens, UniProt P31274 178-260, R193K).
Sequence of HOXC9 (Homo sapiens, UniProt P31274 178-260, R193K) (P31274 178-260 R193K): as the sequence (P31274 178-260) above, with R16K counted along it
The target in experiment [9] is T4, PAX4 (Homo sapiens, UniProt O43316 9-242, F177V).
T4 sequence: T1 sequence with F169V, K192R

The target in experiment [10] is HOXC10 (Homo sapiens, UniProt Q9NYD6 254-340, K271E).
Sequence of HOXC10 (Homo sapiens, UniProt Q9NYD6 254-340, K271E) (Q9NYD6 254-340 K271E): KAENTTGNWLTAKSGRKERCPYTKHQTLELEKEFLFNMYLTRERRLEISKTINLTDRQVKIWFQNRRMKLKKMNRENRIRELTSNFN
The target of experiment [11] is ALX3 (Homo sapiens, UniProt O95076 139-225).
Sequence of ALX3 (Homo sapiens, UniProt O95076 139-225) (O95076 139-225): as the sequence (O95076 139-225 N203Q) above, with Q65N counted along it
In experiment [12] the target is T5, PAX4 (Homo sapiens, UniProt O43316 9-242, F177Y).
T5 sequence: T1 sequence with F169Y, K192R

In experiment [13] the target is ALX3 (Homo sapiens, UniProt O95076 139-225, L168Q).
Sequence of ALX3 (Homo sapiens, UniProt O95076 139-225, L168Q) (O95076 139-225 L168Q): as the sequence (O95076 139-225 N203Q) above, with L30Q, Q65N counted along it
Experiment [14] addresses HOXC9 (Homo sapiens, UniProt P31274 178-260, R222W).
Experiment [15] addresses ALX3 (Homo sapiens, UniProt O95076 139-225, L168V).
Experiment [16] addresses T6, PAX4 (Homo sapiens, UniProt O43316 9-242, R227W).
T6 sequence: T1 sequence with K192R, R219W

Experiment [17] deals with ALX3 (Homo sapiens, UniProt O95076 139-225, N203S).
Sequence of ALX3 (Homo sapiens, UniProt O95076 139-225, N203S) (O95076 139-225 N203S): as the sequence (O95076 139-225 N203Q) above, with Q65S counted along it
Experiment [18] addresses T7, NKX2-6 (Homo sapiens, UniProt A6NCS4 118-204, R150C).
T7 sequence: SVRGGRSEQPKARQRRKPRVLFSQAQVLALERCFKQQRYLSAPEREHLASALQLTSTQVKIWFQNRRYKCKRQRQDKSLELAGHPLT

Experiment [19] has as its target HOXB6 (Homo sapiens, UniProt P17509 132-218, K202E).
In experiment [20] the target is HOXB6 (Homo sapiens, UniProt P17509 132-218).
Sequence of HOXB6 (Homo sapiens, UniProt P17509 132-218) (P17509 132-218): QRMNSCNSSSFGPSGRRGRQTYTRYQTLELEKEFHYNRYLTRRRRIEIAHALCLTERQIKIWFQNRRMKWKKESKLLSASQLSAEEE
The target of experiment [21] is CRX (Homo sapiens, UniProt O43186 26-111, E42D).
Sequence of CRX (Homo sapiens, UniProt O43186 26-111, E42D) (O43186 26-111 E42D): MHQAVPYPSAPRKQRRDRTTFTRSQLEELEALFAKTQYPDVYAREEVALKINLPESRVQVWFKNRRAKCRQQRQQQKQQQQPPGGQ
Experiment [22] concerns the target CRX (Homo sapiens, UniProt O43186 26-111, R41L).
Experiment [23] concerns the target ALX1 (Homo sapiens, UniProt Q15699 118-204, L144V).
The target of experiment [24] is ALX1 (Homo sapiens, UniProt Q15699 118-204, L144R).
Sequence of ALX1 (Homo sapiens, UniProt Q15699 118-204, L144R) (Q15699 118-204 L144R): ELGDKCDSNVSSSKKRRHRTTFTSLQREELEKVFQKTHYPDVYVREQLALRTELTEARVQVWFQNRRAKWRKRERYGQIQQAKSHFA
The target of experiment [25] is ALX1 (Homo sapiens, UniProt Q15699 118-204).
Sequence of ALX1 (Homo sapiens, UniProt Q15699 118-204) (Q15699 118-204): as the sequence (Q15699 118-204 L144R) above, with R27L counted along it
Experiment [26] concerns the target T8, NKX2-6 (Homo sapiens, UniProt A6NCS4 118-204).
T8 sequence: T7 sequence with C33R

In experiment [27] the target is T9, NKX2-6 (Homo sapiens, UniProt A6NCS4 118-204, F151L).
T9 sequence: T7 sequence with C33R, F34L

The target of experiment [28] is VAX1 (Homo sapiens, UniProt Q5SQQ9 86-172).
Sequence of VAX1 (Homo sapiens, UniProt Q5SQQ9 86-172) (Q5SQQ9 86-172): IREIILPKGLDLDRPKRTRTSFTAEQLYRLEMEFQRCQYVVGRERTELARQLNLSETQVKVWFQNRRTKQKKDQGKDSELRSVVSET
Experiment [29] has as its target VAX1 (Homo sapiens, UniProt Q5SQQ9 86-172, T142I).
Experiment [30] concerns the target VAX1 (Homo sapiens, UniProt Q5SQQ9 86-172, K157R).
The next experiment deals with HOXB9 (Homo sapiens, UniProt P17482 171-250, R186Q).
Sequence of HOXB9 (P17482 171-250 R186Q): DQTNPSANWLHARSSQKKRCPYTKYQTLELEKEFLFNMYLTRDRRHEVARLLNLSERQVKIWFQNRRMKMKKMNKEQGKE
Experiment [31] has as its target PROP1 (Homo sapiens, UniProt O75360 56-141).
For experiment [32], the target named is PROP1 (Homo sapiens, UniProt O75360 56-141, R99H).
Sequence of PROP1 (Homo sapiens, UniProt O75360 56-141, R99H) (O75360 56-141 R99H): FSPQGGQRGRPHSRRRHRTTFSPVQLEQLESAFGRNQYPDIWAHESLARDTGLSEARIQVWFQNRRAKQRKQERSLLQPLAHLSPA
Experiment [33] concerns the target PROP1 (Homo sapiens, UniProt O75360 56-141, F88S).

Sequence of HOXC9 (Homo sapiens, UniProt P31274 178-260, R222W) (P31274 178-260 R222W): as the sequence (P31274 178-260) above, with R45W counted along it
Sequence of HOXC9 (Homo sapiens, UniProt P31274 178-260, K195R) (P31274 178-260 K195R): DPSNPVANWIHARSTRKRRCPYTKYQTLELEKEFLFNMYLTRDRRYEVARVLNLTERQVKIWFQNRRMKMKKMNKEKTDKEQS
Sequence of ALX1 (Homo sapiens, UniProt Q15699 118-204, L144V) (Q15699 118-204 L144V): as the sequence (Q15699 118-204 L144R) above, with R27V counted along it
Sequence of HOXB6 (Homo sapiens, UniProt P17509 132-218, K202E) (P17509 132-218 K202E): as the sequence (P17509 132-218) above, with K71E counted along it
Sequence of VAX1 (Homo sapiens, UniProt Q5SQQ9 86-172, T142I) (Q5SQQ9 86-172 T142I): as the sequence (Q5SQQ9 86-172) above, with T57I counted along it
Sequence of ALX3 (Homo sapiens, UniProt O95076 139-225, L168V) (O95076 139-225 L168V): as the sequence (O95076 139-225 N203Q) above, with L30V, Q65N counted along it
Sequence of PROP1 (Homo sapiens, UniProt O75360 56-141, F88S) (O75360 56-141 F88S): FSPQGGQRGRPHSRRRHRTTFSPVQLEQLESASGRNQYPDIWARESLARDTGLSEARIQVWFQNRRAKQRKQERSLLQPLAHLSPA
Sequence of VAX1 (Homo sapiens, UniProt Q5SQQ9 86-172, K157R) (Q5SQQ9 86-172 K157R): as the sequence (Q5SQQ9 86-172) above, with K72R counted along it
Sequence of HOXC10 (Homo sapiens, UniProt Q9NYD6 254-340) (Q9NYD6 254-340): as the sequence (Q9NYD6 254-340 K271E) above, with E18K counted along it
Sequence of CRX (Homo sapiens, UniProt O43186 26-111, R41L) (O43186 26-111 R41L): as the sequence (O43186 26-111 E42D) above, with R16L, D17E counted along it
Sequence of PROP1 (Homo sapiens, UniProt O75360 56-141) (O75360 56-141): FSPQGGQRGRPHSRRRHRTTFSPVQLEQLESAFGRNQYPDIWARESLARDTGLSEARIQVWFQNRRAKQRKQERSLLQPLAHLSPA

CAGCCTTC: the binding signal with HOXC9 [1] is 9.4 upbm affinity estimate (log intensity, higher = more binding, comparable within an allelic series); in the experiment with HOXC10 [2] it was 9.83 upbm affinity estimate (log intensity, higher = more binding, comparable within an allelic series); in the experiment with PAX4 [3] it was 9.16 upbm affinity estimate (log intensity, higher = more binding, comparable within an allelic series); in the experiment with PAX4 [4], 9.3 upbm affinity estimate (log intensity, higher = more binding, comparable within an allelic series); with HOXC9 [5] it was 9.46 upbm affinity estimate (log intensity, higher = more binding, comparable within an allelic series); in the experiment with ALX3 [6], 7.71 upbm affinity estimate (log intensity, higher = more binding, comparable within an allelic series). Further, the binding signal with PAX4 [7] is 9.32 upbm affinity estimate (log intensity, higher = more binding, comparable within an allelic series); in the experiment with HOXC9 [8], 9.41 upbm affinity estimate (log intensity, higher = more binding, comparable within an allelic series); with PAX4 [9], 9.05 upbm affinity estimate (log intensity, higher = more binding, comparable within an allelic series); in the experiment with HOXC10 [10], 9.85 upbm affinity estimate (log intensity, higher = more binding, comparable within an allelic series); in the experiment with ALX3 [11] it was 7.49 upbm affinity estimate (log intensity, higher = more binding, comparable within an allelic series); with PAX4 [12] it was 9.15 upbm affinity estimate (log intensity, higher = more binding, comparable within an allelic series). The binding signal with ALX3 [13] is 7.82 upbm affinity estimate (log intensity, higher = more binding, comparable within an allelic series); in the experiment with HOXC9 [14] it was 9.69 upbm affinity estimate (log intensity, higher = more binding, comparable within an allelic series); with ALX3 [15] it was 7.71 upbm affinity estimate (log intensity, higher = more binding, comparable within an allelic series); in the experiment with PAX4 [16], 9.26 upbm affinity estimate (log intensity, higher = more binding, comparable within an allelic series); with ALX3 [17] it was 7.68 upbm affinity estimate (log intensity, higher = more binding, comparable within an allelic series).

In the case of CCGGGAGC, the binding signal was 9.52 upbm affinity estimate (log intensity, higher = more binding, comparable within an allelic series) with HOXC9 [1]; 9.29 upbm affinity estimate (log intensity, higher = more binding, comparable within an allelic series) with PAX4 [3]; 9.27 upbm affinity estimate (log intensity, higher = more binding, comparable within an allelic series) in the experiment with PAX4 [4]; 9.24 upbm affinity estimate (log intensity, higher = more binding, comparable within an allelic series) in the experiment with NKX2-6 [18]; 9.61 upbm affinity estimate (log intensity, higher = more binding, comparable within an allelic series) with HOXC9 [5]; 9.33 upbm affinity estimate (log intensity, higher = more binding, comparable within an allelic series) with PAX4 [7]. The binding signal with HOXC9 [8] was 9.49 upbm affinity estimate (log intensity, higher = more binding, comparable within an allelic series); in the experiment with PAX4 [9], 9.16 upbm affinity estimate (log intensity, higher = more binding, comparable within an allelic series); with PAX4 [12], 9.2 upbm affinity estimate (log intensity, higher = more binding, comparable within an allelic series); with HOXC9 [14] it was 9.58 upbm affinity estimate (log intensity, higher = more binding, comparable within an allelic series); with PAX4 [16] it was 9.25 upbm affinity estimate (log intensity, higher = more binding, comparable within an allelic series).

For GAGGGTCC, the binding signal was 8.91 upbm affinity estimate (log intensity, higher = more binding, comparable within an allelic series) with HOXB6 [19] and 8.74 upbm affinity estimate (log intensity, higher = more binding, comparable within an allelic series) with HOXB6 [20].

Take CCCCCCAC: the binding signal is 8.84 upbm affinity estimate (log intensity, higher = more binding, comparable within an allelic series) with HOXB6 [19] and 8.7 upbm affinity estimate (log intensity, higher = more binding, comparable within an allelic series) with HOXB6 [20].

Turning to AGATTAAA, the binding signal with CRX [21] is 12.7 upbm affinity estimate (log intensity, higher = more binding, comparable within an allelic series); with CRX [22], 12.5 upbm affinity estimate (log intensity, higher = more binding, comparable within an allelic series).

With CCGGGTAC, the binding signal is 6.43 upbm affinity estimate (log intensity, higher = more binding, comparable within an allelic series) with ALX1 [23]; 6.2 upbm affinity estimate (log intensity, higher = more binding, comparable within an allelic series) with ALX1 [24]; 6.38 upbm affinity estimate (log intensity, higher = more binding, comparable within an allelic series) in the experiment with ALX1 [25].

For CCCAGGTC, the binding signal with ALX1 [23] is 6.5 upbm affinity estimate (log intensity, higher = more binding, comparable within an allelic series); with ALX1 [24], 6.45 upbm affinity estimate (log intensity, higher = more binding, comparable within an allelic series); with ALX1 [25], 6.46 upbm affinity estimate (log intensity, higher = more binding, comparable within an allelic series).

As for CCTCTCCA, the binding signal was 11.5 upbm affinity estimate (log intensity, higher = more binding, comparable within an allelic series) with NKX2-6 [26] and 9.51 upbm affinity estimate (log intensity, higher = more binding, comparable within an allelic series) in the experiment with NKX2-6 [27].

Turning to CCTCCCAG, the binding signal with VAX1 [28] is 7.07 upbm affinity estimate (log intensity, higher = more binding, comparable within an allelic series); with VAX1 [29] it was 7.13 upbm affinity estimate (log intensity, higher = more binding, comparable within an allelic series); in the experiment with VAX1 [30], 6.95 upbm affinity estimate (log intensity, higher = more binding, comparable within an allelic series).

Turning to ATTTAATA, the binding signal in the experiment with HOXB9 is 11.4 upbm affinity estimate (log intensity, higher = more binding, comparable within an allelic series).

Turning to ATGTTAAC, the binding signal in the experiment with HOXC9 [1] is 11.1 upbm affinity estimate (log intensity, higher = more binding, comparable within an allelic series); with HOXC9 [5], 11.1 upbm affinity estimate (log intensity, higher = more binding, comparable within an allelic series); with HOXC9 [8] it was 11.1 upbm affinity estimate (log intensity, higher = more binding, comparable within an allelic series).

In the case of CGGGAGCC, the binding signal in the experiment with HOXC9 [1] is 9.62 upbm affinity estimate (log intensity, higher = more binding, comparable within an allelic series); with HOXC9 [5] it was 9.73 upbm affinity estimate (log intensity, higher = more binding, comparable within an allelic series); with HOXC9 [8], 9.62 upbm affinity estimate (log intensity, higher = more binding, comparable within an allelic series); with PROP1 [31], 6.62 upbm affinity estimate (log intensity, higher = more binding, comparable within an allelic series); with PROP1 [32], 6.7 upbm affinity estimate (log intensity, higher = more binding, comparable within an allelic series); with HOXC9 [14], 9.69 upbm affinity estimate (log intensity, higher = more binding, comparable within an allelic series). In addition, the binding signal with PROP1 [33] is 6.53 upbm affinity estimate (log intensity, higher = more binding, comparable within an allelic series).

For GAGAGCTC, the binding signal with HOXC9 [1] is 9.48 upbm affinity estimate (log intensity, higher = more binding, comparable within an allelic series); with HOXC9 [5], 9.56 upbm affinity estimate (log intensity, higher = more binding, comparable within an allelic series); in the experiment with HOXC9 [8], 9.3 upbm affinity estimate (log intensity, higher = more binding, comparable within an allelic series); with HOXC9 [14], 9.65 upbm affinity estimate (log intensity, higher = more binding, comparable within an allelic series).

Regarding ATTTAACA, the binding signal was 11.6 upbm affinity estimate (log intensity, higher = more binding, comparable within an allelic series) with HOXC9 [1]; 11.6 upbm affinity estimate (log intensity, higher = more binding, comparable within an allelic series) with HOXC9 [5]; 11.6 upbm affinity estimate (log intensity, higher = more binding, comparable within an allelic series) in the experiment with HOXC9 [8].

For the origin of these results see publication PMC11006913.
